Screens deposited in PubChem by several laboratories.
FadD28 binding – inhibitors of FadD28 bisubstrate probe binding, primary screen, biochemical, fluorescence polarization, single point; Mycobacterium tuberculosis FadD28 fatty-acid-AMP ligase; inhibition, % at 12.5 µM; actives 0.22% (n = 360,000); AID 588549, 2011; in the data active means inhibition above about 8.5%, passing the limit was not always enough; inconclusive means no clear call, values can overlap the other calls
Mtb UGM inh – M. tuberculosis UGM enzyme inhibitors, primary screen, biochemical, fluorescence polarization, single point; actives 0.06% (n = 320,000); purified UGM, fluorescence polarization probe displacement; inhibition, % at 10 µM; UDP-galactopyranose mutase (Mycobacterium tuberculosis (strain ATCC 25618 / H37Rv)), …; in the data active means inhibition above about 10%, passing the limit was not always enough; inconclusive means no clear call, values can overlap the other calls
Target sequence (P9WIQ1 whole entry, looked up): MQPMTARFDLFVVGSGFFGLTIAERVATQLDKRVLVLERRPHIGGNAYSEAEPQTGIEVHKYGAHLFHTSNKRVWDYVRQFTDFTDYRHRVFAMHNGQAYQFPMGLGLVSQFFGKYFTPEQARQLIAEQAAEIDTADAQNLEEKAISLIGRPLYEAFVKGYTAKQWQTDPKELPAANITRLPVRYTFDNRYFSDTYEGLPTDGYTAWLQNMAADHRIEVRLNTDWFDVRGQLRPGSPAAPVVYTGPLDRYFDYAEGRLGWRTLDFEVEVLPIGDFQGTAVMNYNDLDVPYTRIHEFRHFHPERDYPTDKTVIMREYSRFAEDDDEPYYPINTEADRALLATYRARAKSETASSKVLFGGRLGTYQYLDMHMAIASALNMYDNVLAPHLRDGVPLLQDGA
Mtb bLac sens – beta-lactam sensitization of Mtb H37Rv, H37Rv. M. tuberculosis H37Rv growth with meropenem, percent inhibition. inhibition, % at 25 µM. actives 0.27% (n = 330,000). AID 434955, 2010; call rule not given here;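 further: growth measured after seven days incubation then overnight dye step; 0% = bacteria only wells and 100% = bacteria with antibiotic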
Rv3671c inh – Rv3671c serine protease inhibitors, primary screen, biochemical, fluorescence polarization, M. tuberculosis H37Rv; inhibition, % at 5.96 µM; AID 2606, 2010; actives 0.048% (n = 320,000); in the data active means inhibition above about 38%;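 further: extracellular domain of Rv3671c used as enzyme; 0% = enzyme with DMSO and 100% = no enzyme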
Yp Topo-I inh – Yersinia pestis topoisomerase I inhibitors, primary screen, biochemical, cleavage product accumulation, plate reader, single point. DNA topoisomerase I (Yersinia pestis CO92). Y. pestis Topo-I cleavage product accumulation. activity, % at 10 µM. actives 0.064% (n = 360,000). AID 504884, 2011; in the data active means activity above about 50%, passing the limit was not always enough; inconclusive means no clear call, values can overlap the other calls
PfHsp40 yeast – rescue of yeast from PfHsp40 toxicity, primary screen, S. cerevisiae, ATP luminescence; S. cerevisiae expressing PfHsp40, growth rescue; actives 0.68% (n = 340,000); AID 504582, 2011; growth rescue, % at 12.5 µM; in the data active means growth rescue above about 28%, passing the limit was not always enough; inconclusive means no clear call, values can overlap the other calls;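 further: yeast W303a lacking pdr1 and pdr3 grown in galactose medium; growth measured after three days at 30 °C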
* = called active by the depositor; u = inconclusive; x = no result given. Compounds with a hit are over-represented: about 0.98% of the library has one in this group of screens.

SMILES | FadD28 binding | Mtb UGM inh | Mtb bLac sens | Rv3671c inh | Yp Topo-I inh | PfHsp40 yeast
CN(Cc1ccc(Cl)cc1Cl)C(=O)Cc1ccc(S(=O)(=O)N2CCOCC2)s1 | -3 | x | x | x | 32 | x
O=C(NN1C(=O)/C(=C/c2ccc(O)c(O)c2)SC1=S)c1ccccc1 | 43* | -3 | -2 | -111 | -18 | 0
Cc1ccc(NC(=O)CN2C(=O)S/C(=C/c3ccc(-c4cc(C(=O)O)ccc4C)o3)C2=O)cc1C | 14* | 2 | 71 | -13 | 15 | -1
O=C1NC(=O)N(Cc2ccc(F)cc2)C(=O)/C1=C\C=C\c1ccco1 | 2 | -1 | 87 | -37 | -2 | -1
CCc1nc2c(OCc3ccccc3C)cccn2c1N(C)C(=O)c1ccc(C)cc1 | -5 | x | x | x | 27 | x
CCCOc1ccc(C(=O)NNC(=S)NC(=O)CC)cc1 | -3 | -4 | 100 | 0 | 7 | 115*
CC1(C(=O)NS(=O)(=O)c2cccs2)CCN1C(=O)CC1CCCC1 (configuration not stated) | -1 | x | x | x | 2 | x
COc1ccc(Cl)cc1C(Nc1cccnc1)c1ccc2cccnc2c1O (configuration not stated) | -4 | 2 | 9 | 8 | 12 | 89*
CSc1ccc(CN(C)C(=O)c2cc3ccccc3o2)cc1 | x | 0 | -2 | -17 | 54* | 4
CCOC(=O)C1(C)CCCN(C(=O)c2cc(OC)c(OC)c(OC)c2)C1 (configuration not stated) | 1 | x | x | x | -4 | x
COc1ccccc1C1CCN(c2cc(O)ccc2[N+](=O)[O-])CC1 | -19 | -3 | -9 | -7 | -9 | 124*
Cc1ccc(-c2cc(-c3ccccc3[N+](=O)[O-])[nH]n2)c(O)c1 | -1 | 0 | x | 7 | -13 | -1
CC(C)(C)S(=O)N1Cc2cc(CO)ccc2[C@H]1CCO (some centres not stated) | -1 | x | x | x | 7 | x
Cc1ccc(NC(=O)c2ccccc2NS(=O)(=O)c2ccc(Cl)s2)cc1 | 1 | x | 7 | -1 | 4 | 80*
COC(=O)Cn1cc(/C=C2\C(=O)NC(=O)N(c3ccccc3)C2=O)c2ccccc21 | 5 | 8 | 12 | -7 | 6 | 0
C[C@H](NC(=O)c1ccco1)C(=O)Nc1nc(-c2ccccn2)cs1 | -9 | x | x | x | -4 | -1
COc1cc(CN2C[C@@H](CO)O[C@@H](n3cnc4c(NCCCO)ncnc43)C2)cc(OC)c1OC | -3 | x | x | x | -10 | x
O=C(CSc1ccc(-c2ccccn2)nn1)N1CCCCC1 | 0 | -1 | 0 | -1 | -1 | 135*
COc1ccc(CNC(=O)[C@H](Cc2ccccc2)NC(=O)CC[C@H]2O[C@@H](n3ccc(=O)[nH]c3=O)[C@H](O)[C@@H]2O)cc1 | -1 | x | x | x | x | x
COc1ccc(N(C)S(=O)(=O)c2ccc(Cl)c(C(=O)NNC(=O)c3ccccc3O)c2)cc1 | -3 | x | x | x | -14 | 248*
CC(C)(c1ccc(O)cc1)c1ccc(O)c(C(=O)O)c1 | -17 | x | x | x | 6 | x
O=C(CN1CCCC1)N/N=C/c1c(O)ccc2ccccc12 | 0 | 0 | 4 | 3 | -3 | 52*
CCCCC(=O)NC(c1cccc([N+](=O)[O-])c1)c1ccc2cccnc2c1O (configuration not stated) | 0 | x | x | x | 13 | 105*
c1ccc(CCNc2ccnc3cc4ccccc4cc23)cc1 | -13 | x | x | x | 1 | 189*
CCCc1nc2c(C)cc(Br)cn2c1Cc1ccc(OC)cc1C | -2 | x | x | x | x | x
SMILES | FadD28 binding | Mtb UGM inh | Mtb bLac sens | Rv3671c inh | Yp Topo-I inh | PfHsp40 yeast
CCOC(=O)Cc1csc(SCC(=O)Nc2cccc(Cl)c2)n1 | 0 | -2 | 49 | -7 | 5 | 0
NS(=O)(=O)c1ccc(Nc2nc(-c3ccc(O)cc3)cs2)cc1 | 10* | 3 | -1 | 12 | -17 | 1
O=C(O)COc1ccccc1C=NNc1ccc([N+](=O)[O-])cc1S(=O)(=O)Nc1ccc(Cl)cc1 | 16* | 3 | 2 | -21 | -10 | 2
COc1ccccc1C(=O)NCCSCc1c(F)cccc1Cl | 0 | 1 | -1 | -3 | u | 3
CCOC(=O)CN1C(=O)N[C@@H](c2cccc(F)c2)C(C(C)=O)=C1C | -4 | -1 | -6 | 3 | 2 | 1
CCN1C(=O)NC(=O)/C(=C\c2cn(CC(=O)N3CCCCC3)c3ccccc23)C1=O | 3 | 41* | 3 | -18 | -6 | -1
COC(=O)c1ccc([C@H](NC(=O)c2ccco2)[C@]2(C)C[C@H]2C2CCCCC2)cc1 | -2 | -3 | 36 | -10 | 39 | 68*
Cc1ccc(CSCCNC(=O)c2ccc(NS(C)(=O)=O)cc2)cc1 | 15* | 0 | -7 | -7 | 7 | 0
Oc1ccccc1-c1cc(-c2ccc(F)cc2)n[nH]1 | -8 | -2 | 11 | -9 | -6 | 170*
CCCCCC(=O)N1C[C@@H](n2cc(C3CC3)nn2)[C@H](O)C[C@@H]1c1ccc(C)cc1 | -3 | x | x | x | 14 | x
O=C(OCC#CCSc1nnc(-c2ccc(Br)cc2)o1)c1cccs1 | -1 | 2 | 100 | -10 | -8 | 2
COc1cc2c(c(OC)c1OC)-c1ccc(O)cc1C(NC(C)=O)CC2 (configuration not stated) | -1 | x | x | x | 0 | -2
CCOC(=O)C1(C)CCCCCN1C(=O)c1csnn1 (configuration not stated) | -1 | x | x | x | 2 | x
CCCCCC(=O)Nc1cc(S(=O)(=O)O)cc2cc(S(=O)(=O)O)cc(O)c12 | 35* | x | x | x | -9 | 8
C[C@@H]1CN([C@H](C)CO)C(=O)CCCn2nncc2CO[C@H]1CN(C)C(=O)Nc1cccc2ccccc12 | -4 | x | x | x | 1 | x
COc1ccc(OC)c(/C=C2\SC(=S)N(NS(=O)(=O)c3ccccc3)C2=O)c1 | 0 | -1 | -13 | 5 | -2 | 1
